Legend:
Conditions in all cases: concentration: 1 μM, replicates: in singlicate; n = 1
TLK2 = system: TLK2
TNIK = system: TNIK
TNK1 = system: TNK1
TNK2 = system: TNK2
TNNI3K = system: TNNI3K
TRKA = system: T1, TRKA
T1 construct: gene NTRK1

TRKB = system: TRKB
TRKC = system: T2, TRKC
T2 construct: gene NTRK3

TRPM6 = system: TRPM6
TSSK1B = system: TSSK1B
TSSK3 = system: TSSK3
TTK = system: TTK
TXK = system: TXK
[1] = system: TYK2(JH1domain-catalytic)
[2] = system: TYK2(JH2domain-pseudokinase)
TYRO3 = system: TYRO3
ULK1 = system: ULK1
ULK2 = system: ULK2
ULK3 = system: ULK3
VEGFR2 = system: T3, VEGFR2
T3 construct: gene KDR
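Also: KINOMEscan kinase panel screen.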

SMILES | %Inh (TLK2) | %Inh (TNIK) | %Inh (TNK1) | %Inh (TNK2) | %Inh (TNNI3K) | %Inh (TRKA) | %Inh (TRKB) | %Inh (TRKC) | %Inh (TRPM6) | %Inh (TSSK1B) | %Inh (TSSK3) | %Inh (TTK) | %Inh (TXK) | %Inh [1] | %Inh [2] | %Inh (TYRO3) | %Inh (ULK1) | %Inh (ULK2) | %Inh (ULK3) | %Inh (VEGFR2)
O=C(Nc1cccc(-c2nn3ncccc3c2-c2ccnc(Nc3cccc(C(F)(F)F)c3)n2)c1)c1c(F)cccc1F [GSK299495] | 0% | 14% | 90.5% | 49% | 8% | 0% | 39% | 20% | 33% | 5% | 18% | 6% | 76% | 22% | 39% | 87% | 0% | 0% | 7% | 29%
NCC(NC(=O)c1cc(-c2cn[nH]c2)c(-c2ccnc3[nH]ccc23)s1)c1ccccc1.O=C(O)C(F)(F)F.O=C(O)C(F)(F)F (stereo not shown) [GSK1325775] | 14% | 39% | 0% | 0% | 0% | 76% | 57% | 57% | 45% | 33% | 23% | 14% | 10% | 49% | 31% | 0% | 18% | 7% | 14% | 18%
Cc1c2ccc(N(C)c3ccnc(Nc4cccc(S(N)(=O)=O)c4)n3)cc2nn1Cc1ccccc1.Cl.Cl [GW787226] | 12% | 88% | 62% | 0% | 3% | 0% | 0% | 0% | 41% | 1% | 0% | 35% | 17% | 16% | 0% | 0% | 3% | 0% | 6% | 99.2%
O=c1cc(N2CCOCC2)nc2n(Cc3cccc(F)c3)ccn12 [GSK2297430] | 0% | 0% | 0% | 18% | 0% | 54% | 27% | 6% | 0% | 12% | 0% | 0% | 4% | 13% | 2% | 12% | 0% | 0% | 0% | 0%
COc1cc(Nc2nccc(N3CCC(NC(=O)c4cccc(NC(C)=O)c4)C3)n2)cc(OC)c1OC (stereo not shown) [GSK1379754] | 0% | 0% | 0% | 16% | 0% | 69% | 0% | 22% | 22% | 18% | 20% | 27% | 7% | 68% | 19% | 0% | 10% | 0% | 87% | 10%
